The values that follow come from article PMC12820563, “FoxP3 forms a head-to-head dimer in vivo and stabilizes its multimerization on adjacent microsatellites”.

Over roughly 16,000 sequences, “rpm ratio (pull-down/input)” has its median near 0.5; the highest 2% begin near 5.5. For the sample, the highest values were picked, then their nearest neighbours and some sequences at random.

The assay has as its target T1, MBP-FoxP3dN (Mus musculus, UniProt Q99JB6 188-423).
T1 sequence: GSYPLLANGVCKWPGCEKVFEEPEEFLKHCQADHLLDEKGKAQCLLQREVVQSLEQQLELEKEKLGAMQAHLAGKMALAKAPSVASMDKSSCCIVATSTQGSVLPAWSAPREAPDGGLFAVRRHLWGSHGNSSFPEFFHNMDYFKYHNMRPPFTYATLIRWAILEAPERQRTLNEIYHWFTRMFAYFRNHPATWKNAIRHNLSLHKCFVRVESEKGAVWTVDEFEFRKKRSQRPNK
Nature of the assay: PD-seq (MBP pull-down with sequencing); 20 mM Tris-HCl pH 7.5, 100 mM NaCl, 1.5 mM MgCl2, 0.4 uM protein, 0.1 uM dsDNA library, 30 min, room temperature, amylose pull-down; high values mean tight binding. To be noted: protein: recombinant; tags: His6-MBP; chain copies: 2; dsDNA, one strand shown. The method, boiled down: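 Protein and DNA were mixed at 0.4 µM and 0.1 µM and held for 30 min at room temperature in Tris pH 7.5 buffer with NaCl and MgCl2; the protein was a His6-MBP-tagged, N-terminally truncated mouse FoxP3 or FoxP1 fragment from E. coli, and the DNA a Klenow-filled double-stranded degenerate library. Amylose resin captured the complexes, which were washed three times. Binding is read as reads-per-million enrichment of pull-down versus input after Illumina sequencing, with replicates pooled.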
As to “GATGATTGTTCTCCCAGCTGATGAATTTTGTTCCTCGAGTAAACAAATTTTCCTAATCTTTCTGTTCAAGCGCCATCTAC”, the binding signal is 1.64 RPM ratio (pull-down/input).

Turning to “GATGATTGTTCTCCCAGCTGATGAATTGGTGAGGTCGAGTAAACAAATTTTCCTAATCTTTCTGTTCAAGCGCCATCTAC”, the binding signal is 0.385 RPM ratio (pull-down/input). Consider “GATGATTGTTCTCCCAGCTGATGAATTCGTTTTGTCGAGTAAACAAATTTTCCTAATCTTTCTGTTCAAGCGCCATCTAC”, for which the binding signal is 3.54 RPM ratio (pull-down/input).

As to “GATGATTGTTCTCCCAGCTGATGAATTGCGCAACTCGAGTAAACAAATTTTCCTAATCTTTCTGTTCAAGCGCCATCTAC”, the binding signal was 6.43 RPM ratio (pull-down/input). For the sequence “GATGATTGTTCTCCCAGCTGATGAATTTCGCATCTCGAGTAAACAAATTTTCCTAATCTTTCTGTTCAAGCGCCATCTAC”, the binding signal was 6.74 RPM ratio (pull-down/input). As for “GATGATTGTTCTCCCAGCTGATGAATTGCGTTTTTCGAGTAAACAAATTTTCCTAATCTTTCTGTTCAAGCGCCATCTAC”, the binding signal was 2.11 RPM ratio (pull-down/input). The figure for “GATGATTGTTCTCCCAGCTGATGAATTAATCTATTCGAGTAAACAAATTTTCCTAATCTTTCTGTTCAAGCGCCATCTAC” is 0.398 RPM ratio (pull-down/input); for “GATGATTGTTCTCCCAGCTGATGAATTTCTGCACTCGAGTAAACAAATTTTCCTAATCTTTCTGTTCAAGCGCCATCTAC” it is 0.475 RPM ratio (pull-down/input).

Turning to “GATGATTGTTCTCCCAGCTGATGAATTATGATGGTCGAGTAAACAAATTTTCCTAATCTTTCTGTTCAAGCGCCATCTAC”, the binding signal is 1.33 RPM ratio (pull-down/input). Consider “GATGATTGTTCTCCCAGCTGATGAATTTTTCAACTCGAGTAAACAAATTTTCCTAATCTTTCTGTTCAAGCGCCATCTAC”, for which the binding signal is 0.287 RPM ratio (pull-down/input). The figure for “GATGATTGTTCTCCCAGCTGATGAATTAGAGAGTTCGAGTAAACAAATTTTCCTAATCTTTCTGTTCAAGCGCCATCTAC” is 0.399 RPM ratio (pull-down/input); for “GATGATTGTTCTCCCAGCTGATGAATTGCATTATTCGAGTAAACAAATTTTCCTAATCTTTCTGTTCAAGCGCCATCTAC” it is 3.3 RPM ratio (pull-down/input). Consider “GATGATTGTTCTCCCAGCTGATGAATTTTGTTACTCGAGTAAACAAATTTTCCTAATCTTTCTGTTCAAGCGCCATCTAC”, for which the binding signal is 3.84 RPM ratio (pull-down/input). The figure for “GATGATTGTTCTCCCAGCTGATGAATTACGATCATCGAGTAAACAAATTTTCCTAATCTTTCTGTTCAAGCGCCATCTAC” is 0.571 RPM ratio (pull-down/input); for “GATGATTGTTCTCCCAGCTGATGAATTTTCTTTATCGAGTAAACAAATTTTCCTAATCTTTCTGTTCAAGCGCCATCTAC” it is 1.27 RPM ratio (pull-down/input). For “GATGATTGTTCTCCCAGCTGATGAATTAGGATGGTCGAGTAAACAAATTTTCCTAATCTTTCTGTTCAAGCGCCATCTAC”, the binding signal is 0.492 RPM ratio (pull-down/input).

Take “GATGATTGTTCTCCCAGCTGATGAATTGACACATTCGAGTAAACAAATTTTCCTAATCTTTCTGTTCAAGCGCCATCTAC”: the binding signal was 0.772 RPM ratio (pull-down/input). The figure for “GATGATTGTTCTCCCAGCTGATGAATTTTGTGCATCGAGTAAACAAATTTTCCTAATCTTTCTGTTCAAGCGCCATCTAC” is 2.27 RPM ratio (pull-down/input); for “GATGATTGTTCTCCCAGCTGATGAATTACCCAACTCGAGTAAACAAATTTTCCTAATCTTTCTGTTCAAGCGCCATCTAC” it is 0.253 RPM ratio (pull-down/input). As to “GATGATTGTTCTCCCAGCTGATGAATTTTTAGGATCGAGTAAACAAATTTTCCTAATCTTTCTGTTCAAGCGCCATCTAC”, the binding signal was 0.222 RPM ratio (pull-down/input).

For “GATGATTGTTCTCCCAGCTGATGAATTGTTGTTGTCGAGTAAACAAATTTTCCTAATCTTTCTGTTCAAGCGCCATCTAC”, the binding signal is 7.65 RPM ratio (pull-down/input). The figure for “GATGATTGTTCTCCCAGCTGATGAATTTGCTTTCTCGAGTAAACAAATTTTCCTAATCTTTCTGTTCAAGCGCCATCTAC” is 5.95 RPM ratio (pull-down/input); for “GATGATTGTTCTCCCAGCTGATGAATTCTGATGCTCGAGTAAACAAATTTTCCTAATCTTTCTGTTCAAGCGCCATCTAC” it is 1.09 RPM ratio (pull-down/input). The figure for “GATGATTGTTCTCCCAGCTGATGAATTGTGTAAATCGAGTAAACAAATTTTCCTAATCTTTCTGTTCAAGCGCCATCTAC” is 0.96 RPM ratio (pull-down/input); for “GATGATTGTTCTCCCAGCTGATGAATTCTATTTGTCGAGTAAACAAATTTTCCTAATCTTTCTGTTCAAGCGCCATCTAC” it is 5.87 RPM ratio (pull-down/input); for “GATGATTGTTCTCCCAGCTGATGAATTCTGCATCTCGAGTAAACAAATTTTCCTAATCTTTCTGTTCAAGCGCCATCTAC” it is 6.75 RPM ratio (pull-down/input). The figure for “GATGATTGTTCTCCCAGCTGATGAATTCGCCATGTCGAGTAAACAAATTTTCCTAATCTTTCTGTTCAAGCGCCATCTAC” is 0.854 RPM ratio (pull-down/input). For “GATGATTGTTCTCCCAGCTGATGAATTGCGCAATTCGAGTAAACAAATTTTCCTAATCTTTCTGTTCAAGCGCCATCTAC”, the binding signal was 5.72 RPM ratio (pull-down/input).

As to “GATGATTGTTCTCCCAGCTGATGAATTACGTGACTCGAGTAAACAAATTTTCCTAATCTTTCTGTTCAAGCGCCATCTAC”, the binding signal is 0.737 RPM ratio (pull-down/input). The figure for “GATGATTGTTCTCCCAGCTGATGAATTGATGCATTCGAGTAAACAAATTTTCCTAATCTTTCTGTTCAAGCGCCATCTAC” is 6.87 RPM ratio (pull-down/input); for “GATGATTGTTCTCCCAGCTGATGAATTCTTTTTTTCGAGTAAACAAATTTTCCTAATCTTTCTGTTCAAGCGCCATCTAC” it is 0.311 RPM ratio (pull-down/input). The figure for “GATGATTGTTCTCCCAGCTGATGAATTATTTCTTTCGAGTAAACAAATTTTCCTAATCTTTCTGTTCAAGCGCCATCTAC” is 0.419 RPM ratio (pull-down/input); for “GATGATTGTTCTCCCAGCTGATGAATTGGGAGATTCGAGTAAACAAATTTTCCTAATCTTTCTGTTCAAGCGCCATCTAC” it is 0.372 RPM ratio (pull-down/input); for “GATGATTGTTCTCCCAGCTGATGAATTTTAAGCATCGAGTAAACAAATTTTCCTAATCTTTCTGTTCAAGCGCCATCTAC” it is 0.881 RPM ratio (pull-down/input). Turning to “GATGATTGTTCTCCCAGCTGATGAATTCACGCATTCGAGTAAACAAATTTTCCTAATCTTTCTGTTCAAGCGCCATCTAC”, the binding signal is 5.67 RPM ratio (pull-down/input). As to “GATGATTGTTCTCCCAGCTGATGAATTCTATACATCGAGTAAACAAATTTTCCTAATCTTTCTGTTCAAGCGCCATCTAC”, the binding signal is 0.559 RPM ratio (pull-down/input). The figure for “GATGATTGTTCTCCCAGCTGATGAATTTCCATTTTCGAGTAAACAAATTTTCCTAATCTTTCTGTTCAAGCGCCATCTAC” is 0.295 RPM ratio (pull-down/input); for “GATGATTGTTCTCCCAGCTGATGAATTCCGGCGTTCGAGTAAACAAATTTTCCTAATCTTTCTGTTCAAGCGCCATCTAC” it is 1.07 RPM ratio (pull-down/input). The figure for “GATGATTGTTCTCCCAGCTGATGAATTTCTTTGTTCGAGTAAACAAATTTTCCTAATCTTTCTGTTCAAGCGCCATCTAC” is 2.28 RPM ratio (pull-down/input); for “GATGATTGTTCTCCCAGCTGATGAATTTCTATTGTCGAGTAAACAAATTTTCCTAATCTTTCTGTTCAAGCGCCATCTAC” it is 0.631 RPM ratio (pull-down/input).
